AmpC inh no detg – qHTS Inhibitors of AmpC Beta-Lactamase (assay without detergent). P00811. AmpC nitrocefin hydrolysis, absorbance 480 nm, 0.0001% Triton. Potency, µM (highest dose often 57.1 µM), for the others: at the highest dose activity change, negative = inhibition, usual class: inhibitors. hit rate 0.52% among 330,000;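 also: plate controls were no compound for no effect and no enzyme for full effect; nearly all actives have a fitted effect of over 20% in size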
Target sequence (P00811 whole entry, looked up): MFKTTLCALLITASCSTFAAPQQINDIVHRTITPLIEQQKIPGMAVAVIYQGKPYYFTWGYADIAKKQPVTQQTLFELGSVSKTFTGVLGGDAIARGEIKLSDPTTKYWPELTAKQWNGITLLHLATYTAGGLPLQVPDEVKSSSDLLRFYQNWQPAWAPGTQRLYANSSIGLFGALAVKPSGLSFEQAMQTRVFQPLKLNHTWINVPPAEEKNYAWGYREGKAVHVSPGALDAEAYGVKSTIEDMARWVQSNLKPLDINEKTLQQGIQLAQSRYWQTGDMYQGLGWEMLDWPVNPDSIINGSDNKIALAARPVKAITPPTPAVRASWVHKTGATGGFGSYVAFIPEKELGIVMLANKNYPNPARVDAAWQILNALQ
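AmpC (5.3 nM in the dispensed reagent) in 20 mM phosphate pH 7.0 with 0.01% (detergent screen) or 0.0001% Triton X-100 was preincubated with compounds for 15 min at room temperature. Nitrocefin was then added from an 800 uM solution, and hydrolysis was followed at 480 nm.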
SARS PLpro yeast – qHTS of Yeast-based Assay for SARS-CoV PLP; S. cerevisiae expressing SARS-CoV PLpro, growth rescue; Potency, µM (doses to about 32.9 µM), without a hit: top-dose activity, positive = growth rescue, most hits filed as activators; hit rate 0.19% among 330,000; calls by dose curve; also: 0% is about no effect; nearly all actives have a fitted effect of over 55% in size
AmpC detergent – qHTS Inhibitors of AmpC Beta-Lactamase (assay with detergent); AID 485294, 2010; Potency, µM (top dose mostly 114 µM), inactives show at the top dose activity change, negative = inhibition, actives largely listed as inhibitors; hit rate 0.041% among 370,000; P00811; AmpC hydrolysis of nitrocefin, absorbance 480 nm, 0.01% Triton;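 also: 0% = no-compound wells and -100% = no-enzyme wells; nearly all actives have a fitted effect of over 25% in size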
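20 mM phosphate pH 7.0 + 0.01% (detergent screen) or 0.0001% Triton X-100; 5.3 nM AmpC reagent; cpd preinc 15 min RT; nitrocefin (800 uM stock) to start; A480 q20 s × 4 min; Activity was normalised to no-enzyme and no-compound control wells.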
Giardia FBPA inh – qHTS Assay for Inhibitors of Fructose-1,6-bisphosphate Aldolase from Giardia Lamblia; AID 2451, 2010; Potency, µM (titrated, usually from 59.6 µM), without a hit: at the highest dose activity, negative = inhibition, most hits filed as inhibitors; purified Giardia FBPA; A8B2U2; hit rate 0.71% among 290,000; also: % is scaled to controls: 0 for no effect and ±100 for the full control effect; nearly all actives have a fitted effect of over 55% in size
Target sequence (A8B2U2 whole entry, looked up): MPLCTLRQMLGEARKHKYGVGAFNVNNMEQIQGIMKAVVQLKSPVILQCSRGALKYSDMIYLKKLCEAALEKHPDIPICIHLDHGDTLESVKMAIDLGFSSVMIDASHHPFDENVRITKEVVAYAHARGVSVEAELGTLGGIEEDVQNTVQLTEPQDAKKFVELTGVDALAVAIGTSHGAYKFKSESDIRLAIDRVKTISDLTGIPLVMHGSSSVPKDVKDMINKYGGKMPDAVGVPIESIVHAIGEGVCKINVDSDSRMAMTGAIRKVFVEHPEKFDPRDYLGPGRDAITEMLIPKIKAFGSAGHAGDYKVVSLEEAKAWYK
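40 nM FBPA preincubated 10 min at RT with compound (up to 57.5 uM final), then substrate plus GAPDH/TPI/NAD/arsenate coupling and diaphorase/resazurin added. Fluorescence read after 20 min at RT, 525/598 nm.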
NS1 inh – qHTS Assay for Inhibitors of Influenza NS1 Protein Function; Potency, µM (top dose mostly 46.1 µM), for the others: top-dose activity, positive = more growth; hit rate 0.4% among 270,000; AID 2326, 2010; calls by dose curve; also: actives are rising curves; nearly all actives have a fitted effect of over 50% in size
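OD600 was taken as the measure of yeast growth restored by compound in an NS1-expressing S. cerevisiae strain. Cells had been washed out of glucose medium and diluted 1:100 into galactose -URA medium, pH 6.0.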
Active calls of the source: *; ? = inconclusive; . = not tested or not shown; [ ] = remark or other dose. Rows were chosen to be rich in hits. Some 1.4% of all compounds tested hit in one or more screens of this group. Unless noted, calls follow the shape of the dose curve; as a rule, active = well fitted curve in the direction sought with a large enough effect; inconclusive = small, poorly fitted or top-dose-only effect, or another doubt; inactive = no such curve, though single readings can be large; an effect the other way counts as inactive or inconclusive. Potency is read from the fitted curve at half-maximal effect.

SMILES	AmpC inh no detg	SARS PLpro yeast	AmpC detergent	Giardia FBPA inh	NS1 inh
Cc1ccc(C(=O)NNC(=O)c2cc3ccccc3cc2O)cc1	28.2µM*	1.4%	-14.8%	-24.7%	1.3%
COc1cc(NCc2ccccc2O)c2ncccc2c1	-41.2%	-2.7%	-8.4%	-20.1%	?
CCCOC(=O)C1C2C=CC3(CN(c4ccc(Cl)c(F)c4)C(=O)C13)O2 (stereo not given)	7.08µM*	2.5%	5.2%	4.6%	-2.8%
CCOC(=O)c1cc2c(ccn2C)n1CC(=O)N1C(C)CCCC1C (stereo not given)	2.4%	-0.4%	8.1%	-6.1%	5.9%
O=C(Nc1ccccc1)NC1CCCc2ccccc21 (stereo not given)	-28.7%	-1.2%	2.6%	-2.7%	-7.2%
O=C(CC(=O)c1ccccc1)Nc1cc(C(F)(F)F)ccc1Cl	25.1µM*	21.2%	-3.0%	0.7%	4.0%
NS(=O)(=O)c1ccc(-c2ccc(C=O)o2)cc1	-17.2%	3.2%	0.1%	-0.1%	0.9%
Cc1[nH]c2ccc(O)cc2c1CCN	-14.4%	.	?	3.54µM*	-0.7%
CCc1ccccc1NC(=S)NN	-47.4%	1.8%	4.8%	15.8µM*	.
Cc1cc(=O)[nH]c(SCC(=O)Nc2ccc(Br)cn2)n1	1.26µM*	-1.8%	3.9%	2.7%	?
COc1ccc(NC(=O)NNC(=O)c2cc3ccccc3cc2O)cc1	?	-1.8%	0.9%	-8.9%	9.9%
C=CCN=C1N[C@@H](c2cccc(C(F)(F)F)c2)C(C(=O)OC)=C(C)N1CC	-15.3%	-4.3%	?	15.8µM*	12.7%
CCCN1C(=O)c2cc(C(=O)O)ccc2C1O (stereo not given)	-0.9%	-0.9%	?	?	13.5%
CC(C)C[C@H](NC(=O)c1nc[nH]c1C(=O)NCC(=O)OCc1ccccc1)C(=O)OC(C)(C)C	76.2%	-0.8%	-4.0%	-5.3%	?
Cc1nc(N)c(C#N)c(-c2ccccc2)c1C	-22.8%	-1.9%	?	-3.4%	-6.2%
CCC1=C(OC(=O)N(CC)CC)N2C(=O)OC(=NCC3CC3)[C@]2(Cc2ccccc2)[C@H]2C1=CC[C@H]1C(=O)N(C)C(=O)[C@H]12	205.9%	1.0%	-9.1%	-0.1%	-11.2%
O=c1nc(Nc2cccc(Cl)c2)oc2cc(Cl)oc(=O)c12	10µM*	1.1%	-1.2%	-18.6%	6.3%
O=C(NCCc1c[nH]c2ccccc12)c1ccc2c(c1)OCO2	-50.7%	-6.2%	-4.9%	5.0%	-48.1%
CNC(=O)COC(=O)c1ccc(NC(=O)CC#N)cc1	-14.1%	5.3%	1.0%	5.2%	6.7%
CN1CCc2cccc3c2[C@H]1Cc1ccc(O)c(O)c1-3	-48.4%	-16.7%	?	?	-13.9%
CCOC(=O)N1CCC(NC(=O)Cn2cc3c(n2)CCCC3)CC1	2.82µM*	2.8%	?	0.9%	-17.5%
COc1ccc(OCC(=O)NNc2nc3ccccc3s2)cc1	10µM*	0.4%	-5.8%	0.1%	-2.4%
C/C(=N\NC(=O)C1CCCN(S(=O)(=O)c2ccccc2)C1)c1ccccn1 (stereo not given)	3.16µM*	1.3%	1.2%	-7.3%	-0.1%
C#CCn1cc(/C=N/NC(=O)c2cc3ccccc3o2)c2ccccc21	28.2µM*	4.2%	?	-0.9%	7.4%
O=C(COC(=O)c1c2c(nc3ccccc13)/C(=C/c1ccco1)CC2)NC1CCCC1	17.8µM*	-0.3%	-11.1%	?	22.9%
SMILES	AmpC inh no detg	SARS PLpro yeast	AmpC detergent	Giardia FBPA inh	NS1 inh
CC(=O)NCc1nnc2c3ccccc3c(-c3ccccc3)nn12	-1.7%[2.29 µM]	-0.8%	-8.4%	0.5%	9.5%
Cc1cc(C(=O)N/N=C/c2ccc(O)c(O)c2O)c(C)n1-c1ccccc1	-51.6%	13.6%	2.3%	15.8µM*	.
CC1CN(S(=O)(=O)c2ccc3c(c2)NC(=O)CC(=O)N3)c2ccccc2O1 (stereo not given)	.	.	5.9%	.	.
Cc1cc(C)n(CC(O)CN2C(=O)NC(C)(C)C2=O)n1 (stereo not given)	-17.8%	6.3%	1.3%	-0.6%	1.4%
N=C1/C(=C/c2ccc(-c3cccc(C(=O)O)c3)o2)C(=O)N=C2SC(CC(=O)N3CCOCC3)=NN12	-6.1%	34.0%	-1.3%	-28.8%	9.8%
FC(F)(F)c1ccc(Cl)c(-n2c(-c3cc(-c4ccco4)[nH]n3)n[nH]c2=S)c1	3.98µM*	1.9%	3.1%	-4.7%	16.2%
Nn1cc(-c2ccccc2)nc1SCC(=O)NCC1CCCO1 (stereo not given)	6.9%	-2.8%	-2.4%	-1.8%	5.1%
CCN1C(=O)/C(=C\c2ccc([N+](=O)[O-])s2)C(=O)NC1=S	-59.0%	1.7%	?	11.2µM*	.
CC(C)NC[C@H](O)c1ccc(NS(C)(=O)=O)cc1	.	.	.	2.1%	.
COc1ccc(CCNS(=O)(=O)c2cn(C)c(=O)n(C)c2=O)cc1	8.2%	2.0%	-20.2%	2.9%	2.8%
C=C(C)Cn1c(SCC)nc2ccccc2c1=O	-24.6%	-0.7%	-10.1%	-2.1%	-26.8%
COc1ccc(OC)c(N2C(=O)NC(=O)/C(=C/c3ccc([N+](=O)[O-])s3)C2=O)c1	-26.4%	1.9%	5.0%	12.6µM*	.
Cc1[nH]c2ccc(OCc3ccccc3)cc2c1CCN	-2.0%	-10.0%	0.4%	-16.7%	12.1%
O=C(NC1CCCCC1)c1cc2c(cc1Cl)N1CCCCCC1=NS2(=O)=O	-8.7%	4.3%	?	.	.
C[C@@H]1C[C@H](Nc2ccccc2)c2ccccc2N1C(=O)c1cccnc1	20.4%	-0.5%	0.6%	-16.0%	1.0%
O=c1[nH]c(=S)n(Cc2ccco2)c(O)c1C=NCc1cccs1	17.8µM*	1.1%	2.3%	12.5%	3.0%
CCc1cccc(C)c1NC(=O)COC(=O)c1c2c(nc3ccccc13)/C(=C\c1cccs1)CCC2	-49.5%	-1.9%	-3.6%	2.3%	22.5%
Cc1cc(C(=O)COC(=O)c2ccc(NC(=O)CC#N)cc2)c(C)n1CCc1ccc(F)cc1	-56.8%	1.5%	-3.5%	.	.
COc1ccc(C(c2c(C)[nH]n(-c3ccccc3)c2=O)c2c(C)[nH]n(-c3ccccc3)c2=O)cc1OC	29.8%	12.6µM*	-5.4%	?	-7.0%

Screening data deposited in PubChem BioAssay by National Center for Advancing Translational Sciences (NCATS).
